From PubChem BioAssay (NCATS) come the findings set out here.

Results filed as inconclusive are left out. Calls of active or inactive are those of the source. Calls come from the whole dose curve; as a rule, active = well fitted inhibition curve with a large enough effect; inconclusive = small, poorly fitted or top-dose-only effect; inactive = flat fitted curve, though single readings scatter.

Common to all, as to test: qHTS profiling for inhibitors of Plasmodium falciparum proliferation (AID 504749); note: nearly all actives have a fitted effect of over 60% in size
Common to all, as to details: P. falciparum in erythrocytes, SYBR Green DNA, 72 h; series mostly up to 28.7 µM

Experiment [1] deals with CP217. The method in brief:
(§1)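 Parasite proliferation within erythrocytes, 72 h exposure. Endpoint: SYBR Green I fluorescence after overnight lysis at room temperature. Controls: 0.29 uM artemisinin, DMSO.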

Experiment [2] has as its system CP237. The method in brief:
as §1

Experiment [3] relates to CP238. The method in brief:
as §1

In experiment [4] the test system is CP247. The method in brief:
as §1

Experiment [5] has as its system CP250. The procedure, abridged: as §1
The subject of experiment [6] is CP252. The procedure, abridged:
as §1

Experiment [7] has as its system CP256. The procedure, abridged: as §1
The test system of experiment [8] is CP260. The procedure, abridged:
as §1

The subject of experiment [9] is CP262. The method in brief:
as §1

Experiment [10] has as its system CP265. The procedure, abridged:
as §1

Experiment [11] deals with CP286. The method in brief:
as §1

Experiment [12] concerns CP266. The procedure, abridged:
as §1

Experiment [13] concerns CP201. The procedure, abridged:
as §1

Experiment [14] concerns CP203. The procedure, abridged: as §1
The test system of experiment [15] is CP211. The procedure, abridged: as §1
Experiment [16] relates to CP215. The method in brief: as §1
Experiment [17] concerns CP268. The method in brief: as §1
Experiment [18] deals with CP269. The method in brief: as §1
Experiment [19] concerns CP291. The method in brief:
as §1

For experiment [20], the system named is CP194. The method in brief: as §1
Potency is the fitted concentration of half-maximal effect.

On to `CC(C)C1=CC2=CC[C@@H]3[C@](C)(CCC[C@@]3(C)C(=O)O)[C@H]2CC1`, for which the Potency entry in experiment [1], in experiment [2], in [3], in experiment [4], in [5] and in experiment [6] was “inactive” each time. For the same molecule, the Potency entry in [7], in experiment [8], in experiment [9], in [10] and in experiment [11] was “inactive” in each case.
Turning to `Oc1cccc(O)c1O`, the Potency entry in experiment [1], in experiment [3], in experiment [5], in [6], in [7] and in experiment [12] was “inactive” each time.
`CN(C)C(=O)CCSC(SCCC(=O)O)c1cccc(/C=C/c2ccc3ccc(Cl)cc3n2)c1` (stereo unspecified): the Potency result in [13], in experiment [14], in [15], in experiment [16], in [5] and in [7] was “inactive” throughout. The Potency entry in experiment [9], in experiment [10], in experiment [12], in experiment [17], in experiment [18] and in [19] was “inactive” throughout.
On to `CCC(=O)c1ccc2c(c1)N(CCCN1CCN(CCO)CC1)c1ccccc1S2`, for which the Potency in experiment [13] is 15.1 µM (active); in [14], 15.1 µM (active); in [15], 13.5 µM (active); in experiment [1], 8.91 µM (active); in experiment [2], 7.94 µM (active); in experiment [5] it was 8.91 µM (active). For the same molecule, the Potency in experiment [6] is 11.2 µM (active); in experiment [7], 7.08 µM (active); in experiment [8], 10 µM (active); in [9], 6.75 µM (active); in experiment [10] it was 8.91 µM (active); in experiment [17] it was 12 µM (active). Moreover, the Potency was 9.53 µM (active) in experiment [18], 4.47 µM (active) in experiment [11] and 15.1 µM (active) in [19].
As for `Cc1cc(-c2ccc(N=Nc3c(S(=O)(=O)O)cc4cc(S(=O)(=O)O)cc(N)c4c3O)c(C)c2)ccc1N=Nc1c(S(=O)(=O)O)cc2cc(S(=O)(=O)O)cc(N)c2c1O`, the Potency entry in experiment [13], in [14], in experiment [15], in [16], in [6] and in experiment [7] was “inactive” in each case. The Potency result in [9], in [10], in experiment [12], in [18], in experiment [11] and in experiment [19] was “inactive” in each case.
With `CCOC(=O)C1=C(COCCN)NC(C)=C(C(=O)OC)C1c1ccccc1Cl` (stereo unspecified), the Potency entry in experiment [13], in experiment [15], in experiment [16], in experiment [1], in experiment [3] and in experiment [4] was “inactive” in each case. The Potency result in experiment [5], in experiment [6], in experiment [7], in [8], in [9] and in [10] was “inactive” throughout. For the same molecule, the Potency result in experiment [12], in experiment [17], in experiment [18], in experiment [11] and in experiment [19] was “inactive” throughout.
In the case of `CCOC(=O)c1c[nH]c2cc(OCC(C)C)c(OCC(C)C)cc2c1=O`, the Potency in [15] was 0.0536 µM (active); in [1] it was 0.0708 µM (active); in experiment [2], 0.0794 µM (active); in experiment [3], 0.126 µM (active); in experiment [4], 0.0794 µM (active); in experiment [5] it was 0.0794 µM (active). Besides, the Potency in experiment [6] was 0.0891 µM (active); in experiment [7], 0.0708 µM (active); in [8] it was 0.0708 µM (active); in [10], 0.0891 µM (active); in experiment [17], 0.135 µM (active); in experiment [11], 0.0708 µM (active). Also, the Potency in experiment [19] was 0.0757 µM (active).
In the case of `CS(=O)(=O)c1ccc([C@@H](O)[C@@H](COC(=O)CN)NC(=O)C(Cl)Cl)cc1`, the Potency result in experiment [4], in experiment [5] and in experiment [9] was “inactive” in each case.
As for `CCCC(CCC)C(=O)OC1C[C@H]2CC[C@@H](C1)[N+]2(C)C` (stereo partly specified), the Potency is 12.6 µM (active) in [7] and 8.91 µM (active) in experiment [10]. For the same molecule, in experiment [12], the Potency entry is “inactive”.
For `O=C(O[C@H]1CN2CCC1CC2)N1CCc2ccccc2[C@@H]1c1ccccc1`, the Potency entry in experiment [13], in [14], in experiment [1], in experiment [3], in [5] and in [6] was “inactive” each time. The Potency entry in experiment [8], in experiment [9], in experiment [10], in experiment [12], in experiment [17] and in experiment [11] was “inactive” in each case. Further, the Potency result in experiment [19] was “inactive”.
Consider `O=c1n(CC2CO2)c(=O)n(CC2CO2)c(=O)n1CC1CO1` (stereo unspecified), for which the Potency result in experiment [13], in experiment [15], in experiment [16], in experiment [1], in experiment [3] and in experiment [7] was “inactive” throughout. The Potency result in experiment [12] and in [18] was “inactive” in each case.
On to `O=C(CCCN1CCC(C(=O)c2ccc(F)cc2)CC1)c1ccc(F)cc1`, for which the Potency result in experiment [13], in experiment [15], in [16], in [1], in experiment [3] and in experiment [5] was “inactive” each time. Also, the Potency entry in experiment [6], in experiment [7], in experiment [9], in experiment [10] and in experiment [12] was “inactive” throughout.
Consider `COc1cc(NCCCC(C)N)c2ncccc2c1` (stereo unspecified), for which the Potency in experiment [20] is 7.57 µM (active); in experiment [14] it was 7.57 µM (active); in experiment [16], 8.49 µM (active); in experiment [1], 11.2 µM (active); in experiment [2], 7.08 µM (active); in [3], 11.2 µM (active). Moreover, the Potency was 4.47 µM (active) in experiment [4]; 5.62 µM (active) in [5]; 11.2 µM (active) in experiment [6]; 4.47 µM (active) in [7]; 8.91 µM (active) in experiment [8]; 6.75 µM (active) in experiment [9]. The Potency in [10] is 8.91 µM (active); in experiment [17] it was 6.75 µM (active); in experiment [18] it was 7.57 µM (active); in experiment [11], 1.41 µM (active).
Regarding `Cn1cc(NC(=O)c2cc(NC(=O)c3cc(NC=O)cn3C)cn2C)cc1C(=O)NCCC(=N)N`, the Potency in experiment [14] was 12 µM (active); in experiment [1], 7.08 µM (active); in experiment [2] it was 8.91 µM (active); in experiment [3], 11.2 µM (active); in experiment [4], 6.31 µM (active); in [5] it was 7.94 µM (active). The Potency in experiment [6] was 8.91 µM (active); in [7] it was 11.2 µM (active); in [8], 12.6 µM (active); in [10] it was 11.2 µM (active); in experiment [17], 9.53 µM (active); in [18], 7.57 µM (active). For the same molecule, the Potency in experiment [11] is 3.98 µM (active); in experiment [19], 9.53 µM (active).
As for `N[C@@H](Cc1cc(I)c(Oc2ccc(O)c(I)c2)c(I)c1)C(=O)O`, the Potency result in experiment [13], in [15], in experiment [3], in experiment [7], in experiment [9] and in experiment [12] was “inactive” throughout. Besides, in [17], the Potency result is “inactive”.
